Inconclusive results are not listed. The source made the active and inactive calls. Rule for the calls, unless noted: active = hit-call score of the fitted dose curve at least 0.9, where 1 is the maximum; inactive = score below 0.9.

Assay [1] can be described thus: ATG_PBREM_CIS: Attagene CIS-FACTORIAL HepG2 Assay for human Phenobarbital-responsive Enhancer Module (PBREM) (AID 2282955). Conditions: HepG2 PBREM cis-reporter, Attagene multiplexed transcription; actives raise or lower the signal. The method in brief: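 HepG2 cells transiently transfected with multiple cis-regulated reporter units measure endogenous transcription factor activity; 24 h compound exposure. Reporter mRNA quantified by RT-PCR, fluorescent labelling, HpaI digestion and capillary electrophoresis; bidirectional fit versus DMSO.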

In assay [2] the target is Paired box protein Pax-6 (Homo sapiens) (UniProt P26367). Briefly: ATG_Pax6_CIS: Attagene CIS-FACTORIAL HepG2 Assay for human Paired Box 6 (PAX6) (AID 2282956). To be noted: HepG2 CIS-FACTORIAL PAX6 reporter transcription, RNA readout; actives raise or lower the signal. In a few lines:
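Read-out is reporter transcript level, measured by RT-PCR with fluorescent primer extension and capillary electrophoresis after 24 h dosing of transfected HepG2 cells. Activity in either direction fitted relative to DMSO control.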

Assay [3] in a line: ATG_PPRE_CIS: Attagene CIS-FACTORIAL HepG2 Assay for human Peroxisome Proliferator-activated Response Element (PPRE) (AID 2282958). To be noted: HepG2 PPRE cis-element reporter, Attagene transcription factor profiling; actives raise or lower the signal. The method in brief: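 HepG2 cells are transiently transfected with multiplexed cis-promoter reporter units to report endogenous PPAR activity. After 24 h dosing, reporter mRNA is read by RT-PCR and capillary electrophoresis. Fitting is bidirectional against DMSO.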

Assay [4] is described as follows: ATG_RORE_CIS: Attagene CIS-FACTORIAL HepG2 Assay for human RAR-related Orphan Receptor Element (RORE) (AID 2282959). To be noted: HepG2 Attagene cis-factorial RORE reporter, mRNA; actives raise or lower the signal. The method in brief:
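HepG2 cells carrying transiently transfected cis-regulated reporter units; RORE-driven reporter mRNA quantified 24 h post-dosing by RT-PCR, 6-FAM primer extension, HpaI digestion and capillary electrophoresis. Bidirectional fit versus DMSO.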

The nature of assay [5]: ATG_Sox_CIS: Attagene CIS-FACTORIAL HepG2 Assay for human SRY-box transcription factor (SOX) (AID 2282960). Conditions: HepG2 Attagene cis-factorial SOX reporter, mRNA; actives raise or lower the signal. The method in brief: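 HepG2 cells transiently transfected with multiple cis-regulated reporter units, then dosed for 24 h. Reporter mRNA quantified by RT-PCR, fluorescent labelling, HpaI digestion and capillary electrophoresis; bidirectional fit versus DMSO.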

Assay [6] deals with Transcription factor Sp1 (Homo sapiens) (UniProt P08047). Briefly: ATG_Sp1_CIS: Attagene CIS-FACTORIAL HepG2 Assay for human Specificity Protein 1 (Sp1) (AID 2282961). Conditions: HepG2 Sp1 cis-reporter transcription, actives raise or lower the signal. The method in brief: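 HepG2 cells transiently transfected with multiplexed cis-regulated reporter constructs, chemical exposure 24 h. Reporter mRNA quantified by RT-PCR with capillary electrophoresis; bidirectional fit relative to DMSO.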
Chain of Transcription factor Sp1 (Homo sapiens) (P08047 whole entry, looked up): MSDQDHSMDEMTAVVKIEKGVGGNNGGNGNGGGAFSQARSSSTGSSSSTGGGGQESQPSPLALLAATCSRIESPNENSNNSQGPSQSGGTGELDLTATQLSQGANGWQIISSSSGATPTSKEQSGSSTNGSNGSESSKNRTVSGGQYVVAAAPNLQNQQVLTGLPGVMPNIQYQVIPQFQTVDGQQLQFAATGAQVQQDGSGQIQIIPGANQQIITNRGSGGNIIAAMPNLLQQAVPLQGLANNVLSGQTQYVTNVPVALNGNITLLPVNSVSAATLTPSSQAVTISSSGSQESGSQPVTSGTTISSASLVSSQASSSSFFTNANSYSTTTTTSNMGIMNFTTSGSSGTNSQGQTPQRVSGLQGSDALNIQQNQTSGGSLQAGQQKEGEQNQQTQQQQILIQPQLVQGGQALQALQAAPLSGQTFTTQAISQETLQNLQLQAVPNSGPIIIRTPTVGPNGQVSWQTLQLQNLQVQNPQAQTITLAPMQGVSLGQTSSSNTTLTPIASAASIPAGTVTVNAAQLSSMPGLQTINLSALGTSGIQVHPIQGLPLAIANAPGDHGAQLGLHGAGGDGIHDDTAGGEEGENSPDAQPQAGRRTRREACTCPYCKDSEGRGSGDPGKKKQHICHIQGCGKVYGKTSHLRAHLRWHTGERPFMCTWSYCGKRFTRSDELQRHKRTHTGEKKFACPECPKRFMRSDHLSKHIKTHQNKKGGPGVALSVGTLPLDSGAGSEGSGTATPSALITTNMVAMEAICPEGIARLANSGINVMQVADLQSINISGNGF

Assay [7] is described as follows: ATG_SREBP_CIS: Attagene CIS-FACTORIAL HepG2 Assay for human Sterol Regulatory Element Binding (SREBP) (AID 2282962). Conditions: HepG2 Attagene cis-factorial SREBP reporter, mRNA; actives raise or lower the signal. In a few lines: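 Endogenous SREBP activity read as cis-element-driven reporter transcript in transiently transfected HepG2, 24 h post-dosing; quantified via RT-PCR plus capillary electrophoresis of fluorescent fragments. Gain or loss of signal fitted relative to DMSO baseline.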

The target of assay [8] is Signal transducer and activator of transcription 3 (Homo sapiens) (UniProt P40763). Briefly: ATG_STAT3_CIS: Attagene CIS-FACTORIAL HepG2 Assay for human Signal Transducer and Activator of Transcription 3 (STAT3) (AID 2282963). To be noted: HepG2, Attagene cis-factorial STAT3 reporter transcription; actives raise or lower the signal. In a few lines:
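Cis-factorial format: endogenous transcription factors in HepG2 drive transfected reporter units. After 24 h treatment, reporter RNA was reverse-transcribed, amplified, FAM-labelled and HpaI-digested before CE analysis; activity scored in both directions against DMSO.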

Assay [9] can be described thus: ATG_TA_CIS: Attagene CIS-FACTORIAL HepG2 Assay for human TA Basal Promoter (AID 2282964). Conditions: HepG2 Attagene CIS-factorial TA basal promoter reporter; actives raise or lower the signal. In a few lines: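 HepG2 cells transiently transfected with multiple reporter units under cis promoter elements, reporting endogenous transcription factor activity; this endpoint tracks the TA basal promoter as background control. Reporter mRNA after 24 h dosing measured by RT-PCR/capillary electrophoresis; bidirectional fits versus DMSO.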

Assay [10] can be described thus: ATG_TCF_b_cat_CIS: Attagene CIS-FACTORIAL HepG2 Assay for human T-Cell-Factor with beta-catenin (TCF/b-cat) (AID 2282965). Conditions: HepG2 TCF/beta-catenin cis-reporter transcription, actives raise or lower the signal. The method in brief: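 Endogenous TCF/LEF activity read as reporter transcript level via RT-PCR and capillary electrophoresis fluorescence in transfected HepG2, 24 h exposure; gain or loss of signal fitted against DMSO controls.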

A short description of assay [11]: ATG_TAL_CIS: Attagene CIS-FACTORIAL HepG2 Assay for human TAL Basal Promoter (AID 2282966).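 Note: background control endpoint measuring basal TAL promoter reporter mRNA not a specific factor.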 Conditions: HepG2 Attagene cis-factorial TAL promoter reporter; actives raise or lower the signal. The method in brief:
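Human hepatoma HepG2 cells, transfected with promoter-regulated reporter units, were treated 24 h. Reporter transcript levels, measured through RT-PCR and capillary electrophoresis, were fitted for gain or loss relative to DMSO.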

Assay [12] is described as follows: ATG_TGFb_CIS: Attagene CIS-FACTORIAL HepG2 Assay for human Transforming Growth Factor (TGF) (AID 2282967). To be noted: HepG2 Attagene CIS TGFb reporter, mRNA transcription; actives raise or lower the signal. In a few lines:
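HepG2 cells transiently transfected with cis-promoter-driven multiple reporter units measure endogenous TF activity; reporter mRNA quantified at 24 h by RT-PCR, FAM labeling, HpaI digestion and capillary electrophoresis. Bidirectional fit vs DMSO.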

The target in assay [13] is Estrogen receptor (Homo sapiens) (UniProt P03372). The experiment in a line: ATG_ERa_TRANS: Attagene TRANS-FACTORIAL HepG2 Assay for human Estrogen Receptor alpha (ERa) (AID 2282970; active = hit-call score of the fitted dose curve at least 0.9, where 1 is the maximum). Conditions: HepG2 Attagene TRANS ERa GAL4 reporter, mRNA. In a few lines:
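Signal derives from fluorescence of labelled reporter PCR fragments separated by capillary electrophoresis. HepG2 cells transiently carrying multiple GAL4-UAS reporter units were treated 24 hours, and induction above DMSO baseline was fitted as activity.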

Assay [14] in a line: ATG_GAL4_TRANS: Attagene TRANS-FACTORIAL HepG2 Assay for GAL4 (Internal Marker) (AID 2282976; active = hit-call score of the fitted dose curve at least 0.9, where 1 is the maximum). To be noted: HepG2 Attagene TRANS GAL4 internal marker reporter. In a few lines:
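Liver HepG2 line bearing multiplexed GAL4-UAS reporter constructs; 24 h chemical treatment. Transcripts were quantified as fluorescent fragments on capillary electrophoresis after RT-PCR and HpaI cut, with activity fitted upward from DMSO.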

The nature of assay [15]: ATG_PXRE_CIS: Attagene CIS-FACTORIAL HepG2 Assay for human Pregnane X Receptor Element (PXRE) (AID 2282957). To be noted: HepG2 Attagene CIS-FACTORIAL PXRE reporter, mRNA; actives raise or lower the signal. In a few lines: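 Bidirectional activity, baselined to DMSO, derived from reporter mRNA fluorescence (RT-PCR plus capillary electrophoresis) in HepG2 cells bearing cis-promoter reporter units, 24 h exposure.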

Assay [16] in a line: ATG_VDRE_CIS: Attagene CIS-FACTORIAL HepG2 Assay for human Vitamin D Receptor Element (VDRE) (AID 2282968). To be noted: HepG2 VDRE cis-reporter transcription, actives raise or lower the signal. In a few lines:
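Measures endogenous factor activity through cis-element-driven reporter transcripts in transiently transfected HepG2. Cells are treated 24 h; reporter mRNA is quantified by RT-PCR and capillary electrophoresis; fitting is bidirectional.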

In assay [17] the target is Steroid hormone receptor ERR1 (Homo sapiens) (UniProt P11474). Briefly: ATG_ERRa_TRANS: Attagene TRANS-FACTORIAL HepG2 Assay for human Estrogen-Related Receptor alpha (ERRa) (AID 2282971; active = hit-call score of the fitted dose curve at least 0.9, where 1 is the maximum). To be noted: HepG2 Attagene TRANS reporter, ERRa transactivation. In a few lines:
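Signal gain relative to DMSO for an ERRa-Gal4 chimeric receptor, read as reporter mRNA by RT-PCR/capillary electrophoresis. Human HepG2 liver cells, transient multiplex reporter transfection, 24 h chemical exposure.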

In assay [18] the target is X-box-binding protein 1 (Homo sapiens) (UniProt P17861). The experiment in a line: ATG_Xbp1_CIS: Attagene CIS-FACTORIAL HepG2 Assay for human X-box Binding Protein 1 (XBP1) (AID 2282972). To be noted: HepG2 XBP1 cis-element reporter, Attagene multiplex; actives raise or lower the signal. In a few lines:
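Reporter transcripts were quantified by RT-PCR with fluorescent primer extension and capillary electrophoresis after 24 h chemical exposure. Cells: transiently transfected HepG2 carrying cis-regulated reporter constructs; data fitted bidirectionally relative to DMSO.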

Assay [19] is described as follows: ATG_M_19_TRANS: Attagene TRANS-FACTORIAL HepG2 Assay for M19 Transcription Factor (Internal Marker) (AID 2282974; active = hit-call score of the fitted dose curve at least 0.9, where 1 is the maximum). To be noted: HepG2 Attagene TRANS-FACTORIAL M19 internal marker reporter. In a few lines: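 HepG2 transiently transfected with GAL4-UAS multiplex reporter constructs, exposed 24 h; reporter RNA quantified by RT-PCR, 6-FAM labeling, HpaI digestion and capillary electrophoresis; internal background marker fitted upward versus DMSO.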

In assay [20] the target is Nuclear receptor subfamily 1 group I member 3 (Homo sapiens) (UniProt Q14994). Briefly: ATG_CAR_TRANS: Attagene TRANS-FACTORIAL HepG2 Assay for human Constitutive Androstane Receptor (CAR) (AID 2282969; active = hit-call score of the fitted dose curve at least 0.9, where 1 is the maximum;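 note: activators raise reporter mRNA above DMSO so AC50 marks induction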). To be noted: HepG2 Attagene TRANS-FACTORIAL CAR reporter. In a few lines:
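Signal is reporter mRNA induction relative to DMSO, measured 24 h after dosing by RT-PCR with fluorescent primer extension and capillary electrophoresis. Human HepG2 liver cells carried transiently transfected chimeric NR-Gal4/GAL4-UAS reporter constructs.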

Chain of Estrogen receptor (Homo sapiens) (P03372 whole entry, looked up, the tested form may be a part): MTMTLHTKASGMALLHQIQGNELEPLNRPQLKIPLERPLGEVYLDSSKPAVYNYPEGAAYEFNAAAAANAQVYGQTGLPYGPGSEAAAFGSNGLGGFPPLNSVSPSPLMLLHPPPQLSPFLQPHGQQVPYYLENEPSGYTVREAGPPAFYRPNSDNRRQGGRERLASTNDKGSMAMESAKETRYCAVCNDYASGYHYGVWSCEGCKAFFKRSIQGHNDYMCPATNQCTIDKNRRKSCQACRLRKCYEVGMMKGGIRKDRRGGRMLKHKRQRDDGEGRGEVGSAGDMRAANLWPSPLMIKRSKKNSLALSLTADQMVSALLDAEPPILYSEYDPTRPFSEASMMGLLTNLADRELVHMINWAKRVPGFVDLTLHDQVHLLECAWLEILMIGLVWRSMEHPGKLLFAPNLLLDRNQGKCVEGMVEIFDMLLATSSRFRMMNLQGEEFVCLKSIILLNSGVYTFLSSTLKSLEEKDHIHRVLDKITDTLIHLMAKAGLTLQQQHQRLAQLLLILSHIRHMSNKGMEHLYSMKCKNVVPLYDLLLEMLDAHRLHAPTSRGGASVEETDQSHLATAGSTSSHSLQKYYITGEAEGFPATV
Chain of Paired box protein Pax-6 (Homo sapiens) (P26367 whole entry, looked up): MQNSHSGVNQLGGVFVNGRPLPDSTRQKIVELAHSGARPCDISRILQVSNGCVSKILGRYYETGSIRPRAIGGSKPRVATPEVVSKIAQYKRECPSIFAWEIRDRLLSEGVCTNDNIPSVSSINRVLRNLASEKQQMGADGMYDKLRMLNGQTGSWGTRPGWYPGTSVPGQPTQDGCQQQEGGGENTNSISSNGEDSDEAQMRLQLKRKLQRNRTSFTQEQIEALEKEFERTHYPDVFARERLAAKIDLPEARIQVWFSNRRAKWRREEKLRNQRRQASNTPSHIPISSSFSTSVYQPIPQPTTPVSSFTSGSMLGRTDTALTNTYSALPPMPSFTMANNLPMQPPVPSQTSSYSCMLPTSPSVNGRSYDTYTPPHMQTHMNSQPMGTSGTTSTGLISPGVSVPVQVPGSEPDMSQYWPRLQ
Chain of Signal transducer and activator of transcription 3 (Homo sapiens) (P40763 whole entry, looked up): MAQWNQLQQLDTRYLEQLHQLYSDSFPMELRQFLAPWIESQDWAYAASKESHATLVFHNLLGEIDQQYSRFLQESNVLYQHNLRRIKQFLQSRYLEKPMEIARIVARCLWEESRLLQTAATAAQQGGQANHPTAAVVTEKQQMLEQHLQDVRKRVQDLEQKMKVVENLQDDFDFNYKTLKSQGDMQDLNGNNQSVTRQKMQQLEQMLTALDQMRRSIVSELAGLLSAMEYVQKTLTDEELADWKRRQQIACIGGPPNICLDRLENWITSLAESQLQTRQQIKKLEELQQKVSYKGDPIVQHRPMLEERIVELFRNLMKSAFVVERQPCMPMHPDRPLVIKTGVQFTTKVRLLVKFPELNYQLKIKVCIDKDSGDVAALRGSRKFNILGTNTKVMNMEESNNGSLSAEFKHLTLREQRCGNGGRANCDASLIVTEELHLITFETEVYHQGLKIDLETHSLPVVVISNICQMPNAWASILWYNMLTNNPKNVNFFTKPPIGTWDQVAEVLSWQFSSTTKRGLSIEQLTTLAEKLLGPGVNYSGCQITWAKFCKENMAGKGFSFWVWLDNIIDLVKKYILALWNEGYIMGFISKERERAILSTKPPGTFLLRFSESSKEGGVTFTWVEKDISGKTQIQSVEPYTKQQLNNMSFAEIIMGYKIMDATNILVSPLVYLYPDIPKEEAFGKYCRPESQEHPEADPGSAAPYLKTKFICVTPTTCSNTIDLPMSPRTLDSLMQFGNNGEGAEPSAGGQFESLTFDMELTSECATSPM
Chain of X-box-binding protein 1 (Homo sapiens) (P17861 whole entry, looked up): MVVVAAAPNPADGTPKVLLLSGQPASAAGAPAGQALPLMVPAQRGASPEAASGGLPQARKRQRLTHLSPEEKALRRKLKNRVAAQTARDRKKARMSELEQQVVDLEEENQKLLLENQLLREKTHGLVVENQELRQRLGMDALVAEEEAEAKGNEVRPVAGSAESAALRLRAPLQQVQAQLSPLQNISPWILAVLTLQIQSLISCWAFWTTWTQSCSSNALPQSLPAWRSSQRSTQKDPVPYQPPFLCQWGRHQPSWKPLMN
Chain of Steroid hormone receptor ERR1 (Homo sapiens) (P11474 whole entry, looked up, the tested form may be a part): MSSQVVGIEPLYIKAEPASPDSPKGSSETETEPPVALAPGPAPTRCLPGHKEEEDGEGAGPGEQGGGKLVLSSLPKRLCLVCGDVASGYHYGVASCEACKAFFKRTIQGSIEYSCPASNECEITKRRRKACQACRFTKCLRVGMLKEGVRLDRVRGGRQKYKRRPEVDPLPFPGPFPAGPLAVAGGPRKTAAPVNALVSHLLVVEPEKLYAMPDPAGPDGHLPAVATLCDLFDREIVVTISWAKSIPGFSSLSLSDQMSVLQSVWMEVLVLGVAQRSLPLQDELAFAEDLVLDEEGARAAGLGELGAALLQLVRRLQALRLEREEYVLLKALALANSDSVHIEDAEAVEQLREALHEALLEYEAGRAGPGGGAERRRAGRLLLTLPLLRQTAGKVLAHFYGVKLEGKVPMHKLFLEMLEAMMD
Chain of Nuclear receptor subfamily 1 group I member 3 (Homo sapiens) (Q14994 whole entry, looked up, the tested form may be a part): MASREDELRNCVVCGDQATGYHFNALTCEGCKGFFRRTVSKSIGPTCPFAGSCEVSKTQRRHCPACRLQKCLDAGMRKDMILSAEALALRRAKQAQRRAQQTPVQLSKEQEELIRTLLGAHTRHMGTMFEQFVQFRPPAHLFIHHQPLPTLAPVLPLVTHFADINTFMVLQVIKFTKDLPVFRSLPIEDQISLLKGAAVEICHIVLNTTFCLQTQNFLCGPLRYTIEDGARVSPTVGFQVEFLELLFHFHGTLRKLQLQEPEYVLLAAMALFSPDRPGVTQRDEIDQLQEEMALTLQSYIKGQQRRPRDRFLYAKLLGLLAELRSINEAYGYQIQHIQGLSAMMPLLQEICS

Take `CCc1occc(=O)c1O`: the result in [1], in assay [2], in assay [3], in [4], in [5] and in assay [6] was inactive. The outcome in [7], in assay [8], in [9], in assay [10], in assay [11] and in [12] was inactive. Further, the molecule was classed as inactive in assay [13] and in assay [14].

As for `CCCCCCCCCCCCCCCCCCOS(=O)(=O)O`, the result in assay [2], in assay [15], in [3], in [4], in assay [5] and in assay [6] was inactive. For the same molecule, the outcome in assay [8], in assay [11], in assay [12], in [13], in [17] and in assay [19] was inactive. The AC50 in assay [7] was 52.7 µM (active); in assay [9] it was 12.4 µM (active); in assay [10] it was 17.3 µM (active); in [16], 51.7 µM (active); in [18] it was 33.4 µM (active).

Turning to `CCOC(=O)C1=NOC(c2ccccc2)(c2ccccc2)C1`, the molecule was called inactive in [2], in assay [3], in assay [4], in assay [5], in assay [6] and in assay [7]. Moreover, the outcome in assay [8], in [9], in assay [10], in assay [11], in assay [12] and in [16] was inactive. The molecule was called inactive in [13] and in assay [18]. Moreover, the AC50 in assay [15] was 18.3 µM (active).

Consider `CCCCCCO`, for which the result in [1], in assay [2], in assay [4], in [5], in [6] and in [7] was inactive. The call in assay [9], in assay [10], in assay [11], in [12], in assay [16] and in [13] was inactive. Further, the result in assay [18] was inactive.

In the case of `CC=C(C)C=CC=C(C)C`, the result in [1], in assay [2], in [5], in [7], in assay [8] and in [9] was inactive. For the same molecule, the molecule was called inactive in [10], in assay [11], in [12], in assay [20], in assay [13] and in assay [18]. In assay [16], the AC50 was 27.7 µM (active).

Values taken from PubChem BioAssay (EPA / NIEHS).
